# Measured values taken from the OligoGym collection.
# Target: CACNA1S
# Assay: pooled miR-30 sensor sort-seq; sequence = guide strand
# Conditions: shRNA
# Note: reference of the scale not given here.
row,Sequence,sensor-assay potency score (higher = more potent)
1,TTGTCGAAGTGGAAGTCGCTGT,-0.229
2,TAGTAGTATGCAAAGTTGGTGC,-0.181
3,TACACGTAGTAGTAGCCCCTGC,-0.425
4,TACATCTTCATCAGCATCTCAG,-0.408
5,TTGAGGATCATCTCCAGGGTGA,-0.175
6,TCTAGTTGCTGCTTCTCCCGGA,0.563
7,TTCAGCATCTCCACACAGGGTT,0.136
8,TTGGACAAGTCGGTGCACCTGA,0.00785
9,TTACCTTCCGTCTTGATCTTGA,0.578
10,ATACTGTACACATTGGCGCTGG,0.068
11,TTTAAGGATCTGATTTCTCATG,-1.14
12,TTGAGGTCCAGTCTTCCCCTGT,-0.528
13,TAGTATGCAAAGTTGGTGCCAC,0.194
14,TTGATCAGCCTCATGACACGGA,0.698
15,TATCTCAGCAAACTGGAGGGGT,-0.123
16,TTCCAGGAAGTTGTCCACCTGG,-0.276
17,TTGGTGATCTTGAAGATCCTCA,0.453
18,TCTGAAGTCCTCAACATCCATG,-1.41
19,TTCATCAGCATCTCAGTGGTGA,0.298
20,TCTTGTACTCAGTCTCTCCCTG,0.136
21,TTGATCTTGAGTGCCGTGCGGA,-0.578
22,TTGAGGACAATCTCCACAGTGA,-0.144
23,TTGAGCAGGATGTAGTTGCCAC,-0.202
24,ATTAGATTCAAACTCATCGATT,-0.846

# Target: CACNA2D4
# Assay: as above
# Conditions: shRNA
row,Sequence,sensor-assay potency score (higher = more potent)
1,TAATAGTCGAACACCAGGGATT,-1.39
2,TCGATTGTCTCGGTCCGCCTGG,-0.412
3,TTTGACTTCTGTCGCCTCCTGC,-0.115
4,TTTATACCTGGATAGATCCTGA,-0.0984
5,TTCCAGAGGAATCTTGGCCTGT,0.14
6,TATACTTCTCAAACACCGGCTC,-0.108
7,TTATACTTCTCAAACACCGGCT,-0.014
8,TTGTAATAGTCGAACACCAGGG,-0.554
9,TTGTTGTCGATGACGAAGCAGT,-0.871
10,TCTGTGATGCAGTAGATCCAGT,-0.578
11,TCAGGTGTCAGGAACTTCCTGT,0.631
12,TTGGAGATCAGAATGAACCCGT,0.657
